Source: PubChem BioAssay (NCATS)
Inconclusive results are not listed. Activity calls are given as the source filed them. Calls come from the whole dose curve; tested in HEK293 reporter line.

Experiment: qHTS for Inhibitors of the Functional Ribonucleoprotein Complex (vRNP) of Lassa (LASV) Arenavirus: Viability assay - alamar blue signal for LASV Primary Screen (AID 1347083); note: nearly all actives have a fitted effect of over 80% in size
Settings: cell viability, alamar blue fluorescence (LASV minigenome counter-screen); series mostly up to 57.5 µM
Potency is the fitted concentration of half-maximal effect.

| SMILES | Potency |
| --- | --- |
| CCCCN1CCC(CNC(=O)c2c3n(c4ccccc24)CCCO3)CC1 | 17.2 µM (active) |
| COc1ccccc1[C@H](c1cccc2ccccc12)[C@@](C)(C#N)C(=O)N1CCC(c2cccc(C(F)(F)F)c2)CC1 | 21.7 µM (active) |
| COc1cccc2nc(-c3cccs3)nc(NN3C(=O)C=C(C)C3=O)c12 | 2.73 µM (active) |
| Cc1nc(N)sc1-c1ccnc(Nc2ccc(N3CCOCC3)cc2)n1 | 7.69 µM (active) |
| Cn1cc(-c2[nH]c3cc(NC(=O)[C@H](N)C4CCCCC4)cc4c3c2C=NNC4=O)cn1 | 3.43 µM (active) |
| NC(=O)c1ccc(-c2nc(-c3ccc4c(c3)OCCO4)c(-c3ccccn3)[nH]2)cc1 | 21.7 µM (active) |
| OCCn1cc(-c2ccc3c(c2)CCC3=NO)c(-c2ccncc2)n1 | 10.9 µM (active) |
| Cc1cc2c(F)c(Oc3ncnn4cc(OC[C@@H](C)O)c(C)c34)ccc2[nH]1 | 24.3 µM (active) |
| COc1cc2ncn(-c3cc(OCc4ccccc4C(F)(F)F)c(C(N)=O)s3)c2cc1OC | 1.72 µM (active) |
| O=C(Nc1ccc(Oc2ccc(Cl)cc2)c(Cl)c1)c1cc(I)cc(I)c1O | inactive |
| CN[C@@H](C)C(=O)N[C@H]1CCCC[C@H]2CC[C@@H](C(=O)N[C@@H](c3ccccc3)c3cn(CCCCc4ccc(CCCCn5cc([C@@H](NC(=O)[C@@H]6CC[C@@H]7CCCC[C@H](NC(=O)[C@H](C)NC)C(=O)N76)c6ccccc6)nn5)cc4)nn3)N2C1=O | 19.3 µM (active) |
| CN1[C@H]2CC(O)C[C@H]1[C@H]1O[C@H]12 (some centres undefined) | 27.3 µM (active) |
| CO[C@@H]1[C@H](N(C)C(=O)c2ccccc2)C[C@H]2O[C@]1(C)n1c3ccccc3c3c4c(c5c6ccccc6n2c5c31)C(=O)NC4 | 3.06 µM (active) |
| CN(C)Cc1ccc(-c2nc3cccc4c3n2CCNC4=O)cc1 | 21.7 µM (active) |
| COc1ccc(-c2c(-c3ccc(O)cc3O)n[nH]c2C)cc1 | inactive |
| COc1cc2nc(N3CCCN(C)CC3)nc(NC3CCN(Cc4ccccc4)CC3)c2cc1OC | 0.611 µM (active) |
| Cc1cn2c(-c3cn[nH]c3)cnc2c(Nc2ccc(C(=O)N3CCNCC3)cc2F)n1 | 3.85 µM (active) |
| COc1cc2nccc(Oc3ccc(NC(=O)C4(C(=O)Nc5ccc(F)cc5)CC4)cc3)c2cc1OC | 27.3 µM (active) |
| CCN1CCN(CC(=O)Nc2ccc(-c3cccc4c(=O)cc(N5CCOCC5)oc34)c3sc4ccccc4c23)CC1 | 0.544 µM (active) |
